# According to PubChem BioAssay (EPA / NIEHS):
# Inconclusive results are not listed. Calls of active or inactive are those of the source. How the source made its calls: active means hit-call score of the fitted dose curve at least 0.9, where 1 is the maximum; inconclusive means response in the unintended direction; inactive means score below 0.9.
# Assay: Tanguay_ZF_120hpf_PIG_legacy: (Legacy) Oregon State University Tanguay Lab 120 Hour Post-fertilization zebrafish Assay for Pigmentation Malformation (AID 2283650);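 further: dechorionated Tropical 5D zebrafish embryos exposed singly from 6 to 120 hpf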
# Experimental: Tanguay_ZF_120hpf_legacy is a whole embryo, multiplexed endpoint assay using zebrafish larvae exposed for 120 hours post fertilization on a 96-well plate.Tanguay_ZF_120hpf_PIG_legacy is one of one assay component(s) measured or calculated from the Tanguay_ZF_120hpf_legacy assay. It is designed to make measurements of zebrafish development as detected with brightfield microscopy of developing zebrafish embryos.Data from the assay component Tanguay_ZF_120hpf_PIG_legacy was analyzed into 1 assay endpoints. This assay endpoint, Tanguay_ZF_120hpf_PIG_legacy, was analyzed in the positive analysis fitting direction relative to DMSO as the negative control and baseline of activity. Using a type of morphology reporter, gain-of-signal activity can be used to understand changes in developmentals as they relate to the whole embryo. To generalize the intended target to other relatable targets, this assay endpoint is annotated to the zebrafish development intended target family, where the subfamily is embryonic pigmentation.
# Zebrafish husbandry: Tropical 5D wild-type adult zebrafish were housed in at an approximate density of 1000 per 100 gallon tank at the Sinnhuber Aquatic Research Laboratory, Oregon State University, Corvallis, OR. Each tank was kept at standard laboratory conditions of 28C on a 14-h light/10-h dark photoperiod in fish water consisting of reverse osmosis water supplemented with a commercially available salt (Instant Ocean). Spawning funnels were placed into the tanks the night prior, and embryos were collected and staged. To increase bioavailability, the chorion was enzymatically removed using pronase (63.6mg/ml, >/= 3.5U/mg, Sigma-Aldrich: P5147) at 4 hours post fertilization (hpf) using a custom automated dechorionator.Chemical exposures: Six hpf dechorionated embryos were placed 1 embryo per well in a 96-well plate prefilled with 90 ul of EM using automated embryo placement systems (AEPS). Ten microliters of each row of dilution plate 2 was added to 2 exposure plates. The final DMSO concentration used was 0.64% (vol/vol). Thirty-two embryos were also exposed to 5uM trimethyltin chloride (positive control). Plates were sealed to prevent evaporation and foil covered to reduce light exposure and kept in a 28C incubator. Embryos were statically exposed until 120 hpf. At 24 hpf, embryos were assessed for photomotor response using a custom photomotor response analysis tool (PRAT) and for developmental toxicity endpoints (MO24: mortality at 24 hpf, DP: developmental progression, SM: spontaneous movement, and NC: notochord distortion). At 120 hpf, locomotor activity was measured using Viewpoint Zebralab and assessed for 18 endpoints. Zebrafish acquisition and analysis program (ZAAP), a custom program designed to inventory, acquire, and manage zebrafish data, was used to collect developmental endpoints as either present or absent (i.e., binary responses were recorded). If mortality occurred for an embryo (at either 24 or 120 hpf), the non-mortality endpoints were not measured.
Compound,outcome,AC50
O=c1c(O)c(-c2ccc(O)c(O)c2)oc2cc(O)cc(O)c12,inactive,–
Nc1ccccc1N,inactive,–
COCCOCCOC,inactive,–
CCCCCCCCCCO,inactive,–
COc1ccc(S(=O)(=O)N2C(=O)[C@@](c3ccccc3OC)(N3C[C@H](O)C[C@H]3C(=O)N(C)C)c3cc(Cl)ccc32)c(OC)c1,inactive,–
COc1cc(C=O)ccc1O,–,45.9 µM (active)
Nc1nc(N)c2nc(CNc3ccc(C(=O)N[C@@H](CCC(=O)O)C(=O)O)cc3)cnc2n1,inactive,–
Cc1cccc([N+](=O)[O-])c1C,inactive,–
CCCCCC(=O)O,inactive,–
CCCc1cc(=O)[nH]c(=S)[nH]1,inactive,–
CC(=O)OC/C=C(\C)CCC=C(C)C,inactive,–
CCCCCCCCCCCCCCCCCC(=O)O,inactive,–
CC(=O)Oc1ccccc1C(=O)O,inactive,–
Clc1cc(Cl)c(Cl)cc1Cl,inactive,–
CC(C)(C)c1cc(O)c(C(C)(C)C)cc1O,inactive,–
C=CCc1ccc(O)c(OC)c1,inactive,–
CCCCOC(=O)CCCCCCCCC(=O)OCCCC,inactive,–
CCCCC(CC)COC(=O)CC(C(=O)OCC(CC)CCCC)S(=O)(=O)O (stereo not given),inactive,–
CCOc1ccc2c(c1)C(C)=CC(C)(C)N2,inactive,–
Cc1nc(C)nc(N2C[C@@H](C)N(c3ccnc([C@@H](C)O)n3)[C@@H](C)C2)n1,inactive,–

Compound,outcome,AC50
O=C(OCCCCCOC(=O)c1ccccc1)c1ccccc1,inactive,–
OC[C@@H](O)[C@@H](O)[C@H](O)[C@H](O)CO,inactive,–
Oc1ccc2c(c1)OC[C@@H](N1CCC(O)(c3ccc(F)cc3)CC1)[C@H]2O,inactive,–
C=CCOC(=O)c1ccccc1C(=O)OCC=C,inactive,–
COc1cc(-c2nc(NC(=O)c3cc4cc(C)cc(C)c4n3CC(=O)O)sc2CCC2CCCCC2)c(OC)cc1Cl,inactive,–
CCOC(=O)CCC(=O)OCC,inactive,–
CC(CO)OC(C)CO (stereo not given) (tested in a mixture with another compound),inactive,–
Cc1ccccc1Cl,inactive,–
CC1(C)CC(N=C=O)CC(C)(CN=C=O)C1 (stereo not given),inactive,–
NCCO,inactive,–
COC(=O)c1ccc(O)cc1,inactive,–
CN1CCCC1=O,inactive,–
NS(=O)(=O)c1cc2c(cc1Cl)NCNS2(=O)=O,inactive,–
COc1ccc(C)cc1N,inactive,–
Cc1oc(-c2ccccc2)nc1CCOc1cccc2c1ccn2CCC(=O)O,inactive,–
CCCCCCCCCCCC(=O)OC,inactive,–
CC=Cc1ccc(O)c(OC)c1,inactive,–
O=C(N[C@@H](Cc1ccccc1)[C@@H](O)C(=O)N1C[C@@H](O)[C@@H](O)C1)c1cc2cc(Cl)ccc2[nH]1,inactive,–
O=[N+]([O-])C(CO)(CO)CO,inactive,–
CN1CCN(Cc2cc(-c3ccc4[nH]c(=O)oc4c3)co2)[C@@H](c2ccc(F)cc2)C1,inactive,–
